# The supplement of paper PMC10037445
# Where “and” joins values, the source holds several entries; their conditions need not be identical. Equal values may be shown once. Whole data set: some 2,900 compounds, median “NF-kB SEAP reporter activity, fold change vs agonist alone” near 0.99, cut for the highest 2% near 2.6. This excerpt belongs to a sample that is enriched for the highest values.
# Tests used:
# RAW-Dual [1] = test: NF-kB SEAP reporter activity, fold change vs agonist alone; cytotoxicity flag (confluency mask): not cytotoxic; higher = enhanced NF-kB activity
# In short: (§1)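 Reporter activity is given as fold change relative to agonist-alone wells. To measure it, 50 nL of library stock was pin-tooled onto RAW-Dual macrophages (50,000 cells/well, DMEM, 384-well plates), a PRR agonist followed 1 h later, and cells stayed at 37 °C, 5% CO2. Twenty hours on, supernatant was assayed for IRF (QuantiLuc luminescence) and NF-κB (QuantiBlue, 620 nm absorbance), and wells under 70% of agonist-control IncuCyte confluency in both mask sets were marked cytotoxic.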
# RAW-Dual [2] = test: NF-kB SEAP reporter activity, fold change vs agonist alone; higher = enhanced NF-kB activity
# In short: as §1
# RAW-Dual [3] = test: NF-kB SEAP reporter activity, fold change vs agonist alone; cytotoxicity flag (confluency mask): cytotoxic (confluency <70% of control); higher = enhanced NF-kB activity
# In short: as §1
# [4] = agonist: ODN 1826 (TLR9) 0.5 ug/mL
# [5] = agonist: Pam2CSK4 (TLR2/6) 0.1 ug/mL
# [6] = agonist: Pam3CSK4 (TLR2/1) 0.1 ug/mL
# [7] = library stock concentration (final ~1000-fold dilution): 10 mM, cytotoxicity flag (confluency mask): not cytotoxic, agonist: MPLA (TLR4) […]
# [8] = library stock concentration (final ~1000-fold dilution): 10 mM, cytotoxicity flag (confluency mask): not cytotoxic, agonist: Imiquimod (TLR7) […]
smiles,measurement,setting,value
O=C1c2ccc(O)cc2C(=O)c2ccc(O)cc21 (library stock concentration (final ~1000-fold dilution): 10 mM),NF-kB SEAP reporter activity,RAW-Dual [1]; agonist: LPS (TLR4) 0.1 ug/mL,1.38
same,NF-kB SEAP reporter activity,RAW-Dual [1]; [4],1.04
same,NF-kB SEAP reporter activity,RAW-Dual [1]; [5],1.32
same,NF-kB SEAP reporter activity,RAW-Dual [1]; [6],1.16
O=C1c2ccc(O)cc2C(=O)c2ccc(O)cc21,NF-kB SEAP reporter activity,RAW-Dual [2]; [7],1.26
Nc1nc(F)nc2c1ncn2C1OC(COP(=O)(O)O)C(O)C1O (centres undefined) (library stock concentration (final ~1000-fold dilution): 10 mM),NF-kB SEAP reporter activity,RAW-Dual [1]; agonist: LPS (TLR4) 0.1 ug/mL,1.14
same,NF-kB SEAP reporter activity,RAW-Dual [1]; [4],1.01
same,NF-kB SEAP reporter activity,RAW-Dual [1]; [5],1
same,NF-kB SEAP reporter activity,RAW-Dual [1]; [6],1.15
Nc1nc(F)nc2c1ncn2C1OC(COP(=O)(O)O)C(O)C1O (centres undefined),NF-kB SEAP reporter activity,RAW-Dual [2]; [8],0.903
same,NF-kB SEAP reporter activity,RAW-Dual [2]; [7],1.03
O=C(c1ccccc1)c1ccc2nc(NC(=O)c3csc(C4CCN(c5ncnc6ccsc56)CC4)n3)[nH]c2c1 (library stock concentration (final ~1000-fold dilution): 10 mM),NF-kB SEAP reporter activity,RAW-Dual [1]; agonist: LPS (TLR4) 0.1 ug/mL,2.75 and 2.17
same,NF-kB SEAP reporter activity,RAW-Dual [1]; [4],1.57 and 1.25
same,NF-kB SEAP reporter activity,RAW-Dual [1]; [5],0.384 and 0.435
same,NF-kB SEAP reporter activity,RAW-Dual [1]; [6],0.694 and 0.75
CNC(C)C(=O)NC(C(=O)N1CCCC1C(=O)NC1c2ccccc2CC1OCC#CC#CCOC1Cc2ccccc2C1NC(=O)C1CCCN1C(=O)C(NC(=O)C(C)NC)C1CCCCC1)C1CCCCC1 (centres undefined) (library stock concentration (final ~1000-fold dilution): 10 mM water),NF-kB SEAP reporter activity,RAW-Dual [3]; agonist: LPS (TLR4) 0.1 ug/mL,0.764
same,NF-kB SEAP reporter activity,RAW-Dual [3]; [4],1.11
same,NF-kB SEAP reporter activity,RAW-Dual [3]; [5],0.798
same,NF-kB SEAP reporter activity,RAW-Dual [3]; [6],0.718
CNC(C)C(=O)NC(C(=O)N1CCCC1C(=O)NC1c2ccccc2CC1OCC#CC#CCOC1Cc2ccccc2C1NC(=O)C1CCCN1C(=O)C(NC(=O)C(C)NC)C1CCCCC1)C1CCCCC1 (centres undefined),NF-kB SEAP reporter activity,"RAW-Dual [2]; library stock concentration (final ~1000-fold dilution): 10 mM water, cytotoxicity flag (confluency mask): cytotoxic (confluency <70% of control), agonist: Imiquimod (TLR7) […]",0.836
same,NF-kB SEAP reporter activity,"RAW-Dual [2]; library stock concentration (final ~1000-fold dilution): 10 mM water, cytotoxicity flag (confluency mask): cytotoxic (confluency <70% of control), agonist: MPLA (TLR4) […]",0.786
CC1(F)C(O)C(CO)OC1n1ccc(=O)[nH]c1=O (centres undefined),NF-kB SEAP reporter activity,RAW-Dual [2]; [7],1.02
CC1(F)C(O)C(CO)OC1n1ccc(=O)[nH]c1=O (centres undefined) (library stock concentration (final ~1000-fold dilution): 10 mM),NF-kB SEAP reporter activity,RAW-Dual [1]; agonist: LPS (TLR4) 0.1 ug/mL,1.26
same,NF-kB SEAP reporter activity,RAW-Dual [1]; [4],0.945
same,NF-kB SEAP reporter activity,RAW-Dual [1]; [5],0.82
same,NF-kB SEAP reporter activity,RAW-Dual [1]; [6],0.78
CC1COCCN1c1cc(-c2ccnn2C)c2ccnc(-c3ccn[nH]3)c2n1.Cl (centres undefined),NF-kB SEAP reporter activity,RAW-Dual [2]; [8],1.48
same,NF-kB SEAP reporter activity,RAW-Dual [2]; [7],2.05
CC1COCCN1c1cc(-c2ccnn2C)c2ccnc(-c3ccn[nH]3)c2n1.Cl (centres undefined) (library stock concentration (final ~1000-fold dilution): 10 mM),NF-kB SEAP reporter activity,RAW-Dual [1]; agonist: LPS (TLR4) 0.1 ug/mL,1.89
same,NF-kB SEAP reporter activity,RAW-Dual [1]; [4],0.957
same,NF-kB SEAP reporter activity,RAW-Dual [1]; [5],1.09
same,NF-kB SEAP reporter activity,RAW-Dual [1]; [6],1.19
CC(C)NCC(O)COc1cccc2ccccc12.Cl (centres undefined),NF-kB SEAP reporter activity,RAW-Dual [2]; [8],1.07
same,NF-kB SEAP reporter activity,RAW-Dual [2]; [7],1.04
CC(C)NCC(O)COc1cccc2ccccc12.Cl (centres undefined) (library stock concentration (final ~1000-fold dilution): 10 mM),NF-kB SEAP reporter activity,RAW-Dual [1]; agonist: LPS (TLR4) 0.1 ug/mL,0.913
same,NF-kB SEAP reporter activity,RAW-Dual [1]; [4],0.94
same,NF-kB SEAP reporter activity,RAW-Dual [1]; [5],0.822
same,NF-kB SEAP reporter activity,RAW-Dual [1]; [6],1.08
CNCCN(C)Cc1c[nH]nc1-c1ccc(OC2CC(OCCC3CCOCC3)C2)cc1.Cl.Cl (centres undefined),NF-kB SEAP reporter activity,RAW-Dual [2]; [8],0.935
same,NF-kB SEAP reporter activity,RAW-Dual [2]; [7],1.07
CNCCN(C)Cc1c[nH]nc1-c1ccc(OC2CC(OCCC3CCOCC3)C2)cc1.Cl.Cl (centres undefined) (library stock concentration (final ~1000-fold dilution): 10 mM),NF-kB SEAP reporter activity,RAW-Dual [1]; agonist: LPS (TLR4) 0.1 ug/mL,0.836
same,NF-kB SEAP reporter activity,RAW-Dual [1]; [4],0.674
same,NF-kB SEAP reporter activity,RAW-Dual [1]; [5],0.874
same,NF-kB SEAP reporter activity,RAW-Dual [1]; [6],0.586
COc1ccc(CCc2nc3cc(-c4c(C)noc4C)ccc3n2CC(C)N2CCOCC2)cc1Cl (centres undefined) (library stock concentration (final ~1000-fold dilution): 10 mM),NF-kB SEAP reporter activity,RAW-Dual [1]; agonist: LPS (TLR4) 0.1 ug/mL,4.47
same,NF-kB SEAP reporter activity,RAW-Dual [1]; [4],2.49
same,NF-kB SEAP reporter activity,RAW-Dual [1]; [5],1.06
same,NF-kB SEAP reporter activity,RAW-Dual [1]; [6],2.27
CCCOc1ccc(CCc2nc3cc(-c4c(C)noc4C)ccc3n2CCN2CCOCC2)cc1.Cl (library stock concentration (final ~1000-fold dilution): 10 mM),NF-kB SEAP reporter activity,RAW-Dual [1]; agonist: LPS (TLR4) 0.1 ug/mL,2.48
same,NF-kB SEAP reporter activity,RAW-Dual [1]; [4],1.9
same,NF-kB SEAP reporter activity,RAW-Dual [1]; [5],0.609
same,NF-kB SEAP reporter activity,RAW-Dual [1]; [6],1.04
CCCOc1ccc(CCc2nc3cc(-c4c(C)noc4C)ccc3n2CCN2CCOCC2)cc1.Cl,NF-kB SEAP reporter activity,RAW-Dual [2]; [8],1.53
same,NF-kB SEAP reporter activity,RAW-Dual [2]; [7],1.98
